The record followed here is PubChem BioAssay (NCATS).

Assay [1] is described as follows: High-throughput drug toxicity screening in the BPDCN cell line Cal-1 (AID 1224825; call rule not given here). As to conditions: Cal-1 BPDCN cell viability, qHTS; at 45.8 µM (top of the series) unless noted. In outline: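 CellTiter-Glo luminescence after 48 h compound exposure; percent activity scaled with DMSO as 100% and bortezomib (9.2 uM final) as 0%. Cal-1 cells seeded at 500/well in RPMI, 10% FBS, no phenol red.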

Assay [2] is described as follows: qHTS assay for measurement of the activity of small molecule inhibitors on Zika virus induced Caspase-3 activity in human iPSC derived neural progenitor cells (hNPCs) (AID 1224857). Also: nearly all actives have a fitted effect of over 65% in size. Also: potency is read from the fitted curve at half-maximal effect. In outline:
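Human iPSC-derived neural progenitor cells pretreated 1 hr with compounds, then infected with Zika virus (2 FFU/cell) for 6 hours at 37 C. Caspase-3/7 measured by Caspase-Glo luminescence; % inhibition calculated from induction scaled to uninfected (0%) and infected (100%) wells.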

A short description of assay [3]: qHTS Screen of the MIPE 4.0 Collection Against Ewings Sarcoma (RDES) (AID 1259252). Also: nearly all actives have a fitted effect of over 35% in size. Also: potency is read from the fitted curve at half-maximal effect. In outline: (§1)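 Log-phase cells in RPMI with 5% FBS attached for 4 h, then received compounds as a titration for 48 h at 37C, 5% CO2. Viability was read by CellTiter-Glo luminescence and normalized to DMSO and no-cell wells.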
Assay [4] in a line: qHTS Screen of the MIPE 4.0 Collection Against Ewings Sarcoma (EW8) (AID 1259255). Also: nearly all actives have a fitted effect of over 35% in size. Also: potency is read from the fitted curve at half-maximal effect.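 As to viability: 100% = DMSO-treated cells and 0% = medium-only wells without cells.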 Summed up: as §1
Assay [5] is described as follows: P-glycoprotein substrates identified in KB-3-1 adenocarcinoma cell line, qHTS therapeutic library screen (AID 1346986). Also: nearly all actives have a fitted effect of over 60% in size. Summed up: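 In 1536-well format, 500 cells/well received pinned compound titrations and were incubated 72 h, 5% CO2. Viability was read by CellTiter-Glo; cytotoxic if AC50 < 10 uM and efficacy >50%.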
A short description of assay [6]: P-glycoprotein substrates identified in KB-8-5-11 adenocarcinoma cell line, qHTS therapeutic library screen (AID 1346987). Also: nearly all actives have a fitted effect of over 65% in size. Also: potency is read from the fitted curve at half-maximal effect. In outline:
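Luminescence from CellTiter-Glo, read 5 min after addition, quantified survival of KB-8-5-11 (P-gp-overexpressing) cells exposed to compounds for 72 h. AC50 was derived from concentration-response curves.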

Assay [7] is described as follows: NS1 protein of Zika virus - qHTS assay to identify small molecule inhibitors in human HEK 293 cells (AID 1347053).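 Also: plate controls were infected untreated cells for no effect and uninfected cells for full effect; nearly all actives have a fitted effect of over 55% in size.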 In outline:
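Compound-treated (1 h pre-infection) HEK 293 cells infected with ZIKV MR766, MOI = 0.5; after 24 h at 37 C, NS1 read by TR-FRET; data normalized to uninfected and infected controls.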

Assay [8] has as its target Tyrosine-protein phosphatase non-receptor type substrate 1 (Homo sapiens) + Leukocyte surface antigen CD47 (Homo sapiens) (UniProt P78324+Q08722). In words: CD47-SIRPalpha protein protein interaction - LANCE assay qHTS validation (AID 1347057; active = well fitted curve in the direction sought with a large enough effect in the signal ratio, with a control signal flat, not every such curve was filed as active; the % refers to the signal ratio; also: 0% is about no effect). In outline: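 Inhibition of soluble CD47/SIRPalpha ectodomain association by titrated compounds, measured as 665/615 nm time-resolved FRET ratio after sequential 30 min room-temperature incubations.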

The nature of assay [9]: qHTS Screen of the MIPE 4.0 Collection Against Ewings Sarcoma (TC71) (AID 1259253).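 Also: 100% = DMSO-treated cells and 0% = medium-only wells without cells; nearly all actives have a fitted effect of over 40% in size.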 In outline:
as §1

A short description of assay [10]: qHTS Screen of the MIPE 4.0 Collection Against Ewings Sarcoma (TC32) (AID 1259256). Also: nearly all actives have a fitted effect of over 45% in size. Also: potency is read from the fitted curve at half-maximal effect. Summed up:
as §1

Assay [11] is described as follows: qHTS assay to identify small molecule inhibitors of chordoma cells - UCH-1 (AID 1259355). Also: nearly all actives have a fitted effect of over 55% in size. Also: potency is read from the fitted curve at half-maximal effect. Summed up:
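Screening used approved and investigational drugs in 15-point titration against 800 seeded cells per well. A fixed combination of auranofin with camptothecin, doxorubicin, rubitecan and topotecan followed compound addition, and growth was scored by CellTiter-Glo after 48hr.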

Assay [12] in a line: qHTS assay to identify small molecule inhibitors of chordoma cells - UCH-2 (AID 1259356). Also: % is scaled to controls: 0 for no effect and ±100 for the full control effect.
Assay [13] can be described thus: qHTS assay for measurement of the activity of small molecule inhibitors on Zika virus induced Caspase-3 activity in human astrocytoma cells (AID 1224859).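 Also: plate controls were ZIKV-infected untreated cells for no effect and uninfected cells for full effect.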 Summed up: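 SNB-19 astrocytoma cells, 250/well, pretreated 1 h with compounds, then Zika virus at 2 FFU/cell for 6 h at 37 C; Caspase-Glo 3/7 luminescence after 30 min; percent inhibition normalised to uninfected and infected controls.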

The target of assay [14] is Atrial natriuretic peptide receptor 1 (Homo sapiens) (UniProt P16066). In words: Natriuretic polypeptide receptor (hNpr1) antagonism - Pilot screen (AID 1347049; calls by dose curve). In outline: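 cGMP-sensor HEK293/hNpr1 cells, 1500/well, plated overnight at 37C. 2% GloSensor reagent, 2 h RT. Compound (23 nL pin transfer) 30 min RT, baseline luminescence pre-read. 0.1 nM hNppA, 20 min RT, post-read.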

The nature of assay [15]: Identifying Small Molecule Inhibitors of Pancreatic Cancer Stem Cells (A2780, Spheroid) (AID 1259357). Also: potency is read from the fitted curve at half-maximal effect.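 Also: spheroids pre-formed over 14 days in stem cell medium on hydrogel; compound exposure lasted 48 h before the ATP luminescence read.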 As to conditions: Potency: A2780 spheroid viability. Summed up:
(§2)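 Viability is scored by CellTiter-Glo luminescence 48 h after dosing, expressed as percent activity against vehicle and no-cell references. Spheroid formats rely on cells cultured 14 days in stem cell media beforehand.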

Assay [16] can be described thus: Identifying Small Molecule Inhibitors of Pancreatic Cancer Stem Cells (SN12C, Adherent) (AID 1259358).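 Also: cell survival measured after 48 h of compound exposure.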 In outline: (§3)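 Spheroids grown 14 days in stem cell media on hydrogel-coated nonadherent plates; 2D lines seeded directly. Compounds added after 4 h attachment, 48 h at 37C, 5% CO2; CellTiter-Glo luminescence normalized to DMSO (no inhibition) and no-cell wells (full inhibition).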

The nature of assay [17]: Identifying Small Molecule Inhibitors of Pancreatic Cancer Stem Cells (A278, Adherent) (AID 1259361).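 Also: 100% = DMSO-treated cells and 0% = cell-free media-only wells; nearly all actives have a fitted effect of over 35% in size.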 Summed up:
as §3

Assay [18] can be described thus: Identifying Small Molecule Inhibitors of Pancreatic Cancer Stem Cells (SN12C, Spheroid) (AID 1259360).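 Also: 100% = DMSO-treated cells and 0% = wells without cells.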 As to conditions: Potency: SN12C spheroid viability. Summed up: as §2
The nature of assay [19]: Identifying Small Molecule Inhibitors of Pancreatic Cancer Stem Cells (Panc1, Adherent) (AID 1259362).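 Also: compound exposure lasted 48 h before the viability read; plate controls were DMSO-treated cells for no effect and cell-free media wells for full effect.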 As to conditions: Potency: viability. In outline:
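Endpoint: ATP-based luminescence, 48 h drug exposure. Bortezomib at 9.2 uM final as full-kill control; DMSO vehicle as negative control; activity normalized between vehicle and cell-free wells.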

A short description of assay [20]: Identifying Small Molecule Inhibitors of Pancreatic Cancer Stem Cells (Panc1, Spheroid) (AID 1259359).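 Also: potency is read from the fitted curve at half-maximal effect; compound exposure lasted 48 h before reading.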 As to conditions: Panc1 spheroid cancer stem cell viability. Summed up:
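Spheroids grown 14 days in stem cell media on nonadherent hydrogel before screening; cells attached 4 h, then compound exposure 48 h at 37C, 5% CO2. CellTiter-Glo luminescence normalized to DMSO (no inhibition) and no-cell wells (full inhibition).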

Several values for one entry are separate records, joined by “and”; a condition that tells them apart may be missing. Identical values can stand only once. Results filed as inconclusive are left out. A structure can be active in one record and inactive in another. Activity calls are given as the source filed them. Unless noted, calls follow the shape of the dose curve; as a rule, active = well fitted curve in the direction sought with a large enough effect; inconclusive = small, poorly fitted or top-dose-only effect, or another doubt; inactive = no such curve, though single readings can be large; an effect the other way counts as inactive or inconclusive. Peptide text beside a SMILES is read from it.

Atrial natriuretic peptide receptor 1 (Homo sapiens), sequence (P16066 whole entry, looked up): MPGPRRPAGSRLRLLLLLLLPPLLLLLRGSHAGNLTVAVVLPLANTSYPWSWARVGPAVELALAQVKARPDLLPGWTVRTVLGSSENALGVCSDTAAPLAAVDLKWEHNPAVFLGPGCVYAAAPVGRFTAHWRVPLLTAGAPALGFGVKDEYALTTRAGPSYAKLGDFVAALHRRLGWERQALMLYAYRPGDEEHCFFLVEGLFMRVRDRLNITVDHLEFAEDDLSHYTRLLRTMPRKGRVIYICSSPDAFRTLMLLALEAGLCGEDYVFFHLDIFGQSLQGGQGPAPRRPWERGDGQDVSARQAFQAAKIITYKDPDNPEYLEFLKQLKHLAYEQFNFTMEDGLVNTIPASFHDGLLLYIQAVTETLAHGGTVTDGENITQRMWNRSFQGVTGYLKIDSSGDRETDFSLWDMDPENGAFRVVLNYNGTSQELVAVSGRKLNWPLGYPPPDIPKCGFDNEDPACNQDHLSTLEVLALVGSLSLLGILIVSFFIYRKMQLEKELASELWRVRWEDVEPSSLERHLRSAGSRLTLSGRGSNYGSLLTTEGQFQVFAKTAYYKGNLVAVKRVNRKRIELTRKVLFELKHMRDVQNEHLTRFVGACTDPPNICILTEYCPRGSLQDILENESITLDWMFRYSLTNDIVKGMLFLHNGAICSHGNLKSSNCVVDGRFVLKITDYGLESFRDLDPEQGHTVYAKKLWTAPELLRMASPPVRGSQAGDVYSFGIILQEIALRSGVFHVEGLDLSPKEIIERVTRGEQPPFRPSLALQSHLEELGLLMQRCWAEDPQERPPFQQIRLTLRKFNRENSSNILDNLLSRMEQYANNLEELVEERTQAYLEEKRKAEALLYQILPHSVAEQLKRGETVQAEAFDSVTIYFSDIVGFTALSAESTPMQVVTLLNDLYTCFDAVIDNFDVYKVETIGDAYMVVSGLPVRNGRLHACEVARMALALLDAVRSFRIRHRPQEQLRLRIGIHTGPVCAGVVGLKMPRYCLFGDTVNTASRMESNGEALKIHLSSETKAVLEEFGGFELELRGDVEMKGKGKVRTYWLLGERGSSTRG
Tyrosine-protein phosphatase non-receptor type substrate 1 (Homo sapiens) + Leukocyte surface antigen CD47 (Homo sapiens), sequence (P78324 whole entry, looked up, the tested form may be a part): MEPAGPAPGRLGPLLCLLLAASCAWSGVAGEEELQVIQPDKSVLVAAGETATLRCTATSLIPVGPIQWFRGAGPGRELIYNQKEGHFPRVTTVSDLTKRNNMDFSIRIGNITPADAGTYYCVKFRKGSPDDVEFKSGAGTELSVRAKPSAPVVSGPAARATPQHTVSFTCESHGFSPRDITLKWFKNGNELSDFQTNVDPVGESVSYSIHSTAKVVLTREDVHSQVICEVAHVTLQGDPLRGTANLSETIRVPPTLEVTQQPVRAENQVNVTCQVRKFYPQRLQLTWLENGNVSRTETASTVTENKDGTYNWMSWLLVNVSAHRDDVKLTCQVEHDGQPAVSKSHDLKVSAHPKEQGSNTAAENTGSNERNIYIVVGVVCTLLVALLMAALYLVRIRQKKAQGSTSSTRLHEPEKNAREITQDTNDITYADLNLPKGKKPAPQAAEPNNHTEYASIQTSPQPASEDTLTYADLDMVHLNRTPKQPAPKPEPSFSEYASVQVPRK
Tyrosine-protein phosphatase non-receptor type substrate 1 (Homo sapiens) + Leukocyte surface antigen CD47 (Homo sapiens), sequence (Q08722 whole entry, looked up, the tested form may be a part): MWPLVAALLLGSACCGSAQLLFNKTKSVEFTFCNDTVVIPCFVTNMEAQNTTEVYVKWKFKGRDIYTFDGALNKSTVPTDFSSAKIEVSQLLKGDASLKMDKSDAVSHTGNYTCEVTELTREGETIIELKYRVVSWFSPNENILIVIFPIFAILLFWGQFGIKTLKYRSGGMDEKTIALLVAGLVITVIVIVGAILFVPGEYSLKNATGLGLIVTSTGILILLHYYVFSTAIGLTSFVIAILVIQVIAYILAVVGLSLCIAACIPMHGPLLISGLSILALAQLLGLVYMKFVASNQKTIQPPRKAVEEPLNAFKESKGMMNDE

With `CN(C)C(=O)[C@H](O)[C@H](Cc1ccccc1)NC(=O)c1cc2cc(Cl)ccc2[nH]1`, the viability (% of control) in assay [1] was 43.4%. Further, the Potency entry in assay [2], in assay [5], in [6] and in [7] was “inactive” each time. For the same compound, the Potency in assay [3] is 18.7 µM (active); in assay [4], 23.5 µM (active). Moreover, the outcome in assay [8] was inactive.

`CCC(C)(Oc1ccc(C2(c3ccc(OC(C)(CC)C(=O)O)cc3)CCCCC2)cc1)C(=O)O` (stereo not drawn): the viability (% of control) in [1] amounted to 136%. For the same compound, the Potency entry in assay [2], in assay [3], in [9], in assay [4], in assay [10] and in assay [11] was “inactive” in each case. For the same compound, the Potency result in assay [12], in assay [5], in assay [6] and in assay [7] was “inactive” each time.

Consider `Oc1ccc2ccccc2c1SSc1c(O)ccc2ccccc12`, for which the viability (% of control) in assay [1] turned out to be 0.636%. For the same compound, the Potency in [2] was 8.91 µM (active); in assay [10], 23.5 µM (active). The Potency entry in assay [13], in assay [5], in assay [6] and in assay [7] was “inactive” each time. The outcome in assay [14] was “inactive; inac”. In addition, the outcome in assay [8] was inactive.

In the case of `Cc1cccc(-c2[nH]ncc2-c2ccc3ncccc3n2)n1`, the viability (% of control) in assay [1] stood at 106%. In addition, the Potency entry in assay [2], in assay [4], in [10], in assay [15], in assay [16] and in assay [7] was “inactive” each time. Further, the IC50 (viability decrease) entry in assay [17] is “inactive”. Moreover, in assay [8], the result was inactive.

Regarding `COC(=O)[C@H](Cc1ccccc1)NC(=O)[C@@H](N)CC(=O)O` (H-Asp-Phe-OMe), the viability (% of control) in [1] is 114%. The Potency result in [2], in [13], in assay [11], in assay [12], in [6] and in assay [7] was “inactive” each time.

In the case of `C[C@H](Cn1cnc2c(N)ncnc21)OCP(=O)(O)O`, the Potency entry in [2], in assay [13], in [3], in assay [9], in assay [4] and in assay [10] was “inactive” throughout. The Potency result in assay [11], in assay [12], in assay [5], in assay [6] and in assay [7] was “inactive” each time.

Consider `Cc1c(OCC(F)(F)F)ccnc1CS(=O)c1nc2ccccc2[nH]1` (stereo not drawn), for which the viability (% of control) in assay [1] is 100%. In addition, the Potency result in assay [2], in assay [13], in assay [10], in [11], in assay [12] and in assay [7] was “inactive” in each case. Moreover, the outcome in assay [8] was inactive.

Consider `NNc1nncc2ccccc12`, for which the viability (% of control) in assay [1] stood at 104%. The Potency result in [2], in assay [3], in [4], in [10], in assay [11] and in assay [12] was “inactive” throughout. The Potency result in assay [14] and in assay [7] was “inactive” throughout.

As for `COC(=O)C1=C(C)NC(C)=C(C(=O)OCCCN2CCC(c3ccccc3)(c3ccccc3)CC2)C1c1cccc([N+](=O)[O-])c1` (stereo not drawn), in [1], the viability (% of control) was 123%. Also, the Potency result in assay [2] and in assay [7] was “inactive” each time. Further, the Potency was 18.7 µM (active) in assay [4]; 29.6 µM (active) in assay [10]; 31.6 µM (active) in [11]; “inactive and 10.3 µM (active)” in assay [6].

For `O=C1CCc2ccc(OCCCCN3CCN(c4cccc(Cl)c4Cl)CC3)cc2N1`, the viability (% of control) in assay [1] turned out to be 110%. Moreover, the Potency result in [2], in assay [13], in assay [12] and in [6] was “inactive” in each case.

On to `O=C(CCc1ccc(O)cc1)c1c(O)cc(O)cc1O`, for which, in assay [1], the viability (% of control) came out at 41.1%. Besides, the Potency result in assay [2], in assay [5], in [6], in assay [14] and in [7] was “inactive” throughout. In addition, the values for the Potency in [3] and in [4] were 0.166 µM (active) and 5.9 µM (active), respectively. In assay [8], the result was inactive.

With `Cc1ccc(NC(=O)c2ccc(CN3CCN(C)CC3)cc2)cc1Nc1nccc(-c2cccnc2)n1`, the viability (% of control) in assay [1] was 81%. The Potency entry in [2], in [13], in assay [11], in assay [12], in assay [16] and in [18] was “inactive” in each case. Besides, the Potency result in [19] and in [6] was “inactive” throughout.

As to `Oc1ccc(-c2nc(-c3ccc(F)cc3)c(-c3ccncc3)[nH]2)cc1`, the viability (% of control) in assay [1] worked out at 54.8%. The Potency entry in assay [2], in [5], in assay [6] and in [7] was “inactive” in each case. Moreover, the result in assay [8] was inactive.

In the case of `C[Se]CCC(N)C(=O)O` (stereo not drawn), the viability (% of control) in assay [1] came out at 109% [at 92.2 µM]. The Potency result in [2], in [3], in assay [4], in [10], in assay [11] and in assay [12] was “inactive” throughout. In addition, the Potency entry in assay [6] and in [7] was “inactive” in each case.

`CN(C)c1ccc(O)c2c1C[C@H]1C[C@H]3[C@H](N(C)C)C(=O)C(C(N)=O)=C(O)[C@@]3(O)C(=O)C1=C2O`: the viability (% of control) in [1] was 80%. Also, the Potency entry in assay [2], in [11], in assay [12], in [6] and in [7] was “inactive” each time.

Take `CC(C)c1ccc2c(c1)c(SC(C)(C)C)c(CC(C)(C)C(=O)O)n2Cc1ccc(Cl)cc1`: in assay [1], the viability (% of control) stood at 119%. For the same compound, the Potency result in [2], in [13], in assay [16], in [19], in assay [14] and in assay [7] was “inactive” each time. Also, the Potency in assay [15] and in assay [20] was 18.7 µM (active) in each case. In addition, the outcome in [8] was inactive.
